According to PubChem BioAssay (EPA / NIEHS):
Inconclusive results are not listed. Active and inactive are the calls of the source. Rule for the calls, unless noted: active = hit-call score of the fitted dose curve at least 0.9, where 1 is the maximum; inactive = score below 0.9.

Legend:
[1] = CCTE_Shafer_MEA_acute_network_burst_percentage: CCTE's Neural Acute Assay for Percentage of Network Bursts, Shafer Lab (AID 2284022);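 note: curves fitted for loss so actives lower network burst percentage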
How it was run: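 Readout is the fraction of spikes falling in network bursts, expressed as per-well percent change from a 40-min pre-exposure baseline. Primary rat cortical neurons on MEA were exposed to 0.03-40 uM compound on DIV 13 or 15 and recorded for 40 min at 37 C.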

[2] = CCTE_Shafer_MEA_acute_cross_correlation_area: CCTE's Neural Acute Assay for Area of Cross Correlation, Shafer Lab (AID 2284024);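 note: area under pooled inter-electrode spike cross-correlation near zero lag as percent change from own baseline; curves fitted for loss of cross-correlation area so actives lower synchrony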;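 for outcome: rat primary cortical neuron networks on 48-well MEA at DIV 13 or 15 with 40 min exposure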
How it was run: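 Plates equilibrated 20 min at 37 C, then 40 min baseline was recorded, compound was added (0.03-40 uM), and a further 40 min was recorded. Wells needed ≥10 active electrodes (≥5 spikes/min) on exposure day.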

[3] = CCTE_Shafer_MEA_acute_cross_correlation_HWHM: CCTE's Neural Acute Assay for Cross Correlation at Half Width at Half Maximum, Shafer Lab (AID 2284026);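 note: percent change per well from pre-dose baseline in spike cross-correlogram half width; hits are a decrease in cross-correlogram half width relative to DMSO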;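 for outcome: spontaneous network firing of rat primary cortical neurons on multiwell microelectrode arrays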
How it was run: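 Rat cortical neuron cultures on microelectrode arrays were equilibrated 20 min at 37 C, recorded 40 min at baseline, then 40 min after compound addition (0.03-40 uM, ≥3 wells). Spikes were detected at 8x rms noise after 300-5000 Hz band-pass filtering.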

[4] = CCTE_Shafer_MEA_acute_synchrony_index: CCTE's Neural Acute Assay for Synchrony, Shafer Lab (AID 2284027);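 note: network synchrony index of spontaneous spiking in primary rat cortical neurons on MEAs; fitted for loss of signal so actives lower synchrony relative to DMSO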
How it was run: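 Spontaneous firing of mature rat cortical networks is captured extracellularly on microelectrode arrays at 37 C, with wells needing ≥10 active electrodes. Each compound (0.03-40 uM) is judged by the change in synchrony index from baseline over 40 min.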

[5] = molecular target: Estrogen receptor (Homo sapiens) (UniProt P03372); assay: CCTE_Deisenroth_AIME_384WELL_LUC_Active: CCTE's 384-well Estrogen Receptor Transactivation Assay with AIME metabolic competence (ERTA luciferase; metabolism positive), Deisenroth Lab (AID 2284030; active = hit-call score of the fitted dose curve at least 0.9, where 1 is the maximum)
How it was run: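 AIME metabolism-positive mode: chemicals 0.002 - 200 uM, 2 h with alginate-bound PB/BNF-induced rat S9 → medium to VM7Luc4E2 ERTA, 24 h → luciferase. Positive fit vs 17beta-estradiol; n=4 typical.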

Chain of Estrogen receptor (Homo sapiens) (P03372 whole entry, looked up): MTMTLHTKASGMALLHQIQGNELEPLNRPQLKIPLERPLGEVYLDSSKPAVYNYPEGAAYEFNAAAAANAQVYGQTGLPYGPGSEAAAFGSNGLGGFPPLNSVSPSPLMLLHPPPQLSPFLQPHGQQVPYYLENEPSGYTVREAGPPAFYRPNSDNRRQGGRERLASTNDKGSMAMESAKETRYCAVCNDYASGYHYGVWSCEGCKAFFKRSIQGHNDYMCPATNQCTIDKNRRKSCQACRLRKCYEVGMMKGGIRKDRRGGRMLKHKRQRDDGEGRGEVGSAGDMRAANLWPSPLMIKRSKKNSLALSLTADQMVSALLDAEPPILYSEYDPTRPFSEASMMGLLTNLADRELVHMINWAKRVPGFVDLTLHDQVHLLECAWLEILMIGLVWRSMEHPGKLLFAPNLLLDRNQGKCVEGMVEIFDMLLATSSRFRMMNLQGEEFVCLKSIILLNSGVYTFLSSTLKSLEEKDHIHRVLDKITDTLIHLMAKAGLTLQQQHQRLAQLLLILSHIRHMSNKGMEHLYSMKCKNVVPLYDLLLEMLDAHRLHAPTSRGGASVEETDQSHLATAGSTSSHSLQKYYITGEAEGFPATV

CN(C)C(=O)C1(N2CCCCC2)CCN(CC[C@@]2(c3ccc(Cl)c(Cl)c3)CN(C(=O)c3ccccc3)CCO2)CC1
AC50 [1]: 17.8 µM (active) | outcome [2]: inactive | AC50 [3]: 22.1 µM (active) | AC50 [4]: 19.5 µM (active)

CCN(Cc1cccc(S(=O)(=O)O)c1)c1ccc(C(=C2C=CC(=[N+](CC)Cc3cccc(S(=O)(=O)O)c3)C=C2)c2ccccc2S(=O)(=O)[O-])cc1
outcome [1]: inactive | outcome [2]: inactive | outcome [3]: inactive | AC50 [4]: 12.9 µM (active)

NCc1cccc(C2CCN(C(=O)c3ccc(C#Cc4ccccc4F)o3)CC2)c1
AC50 [1]: 31.4 µM (active) | outcome [2]: inactive | AC50 [3]: 34.9 µM (active) | AC50 [4]: 28.6 µM (active)

O=C(O)c1ccccc1-n1cc(C(=O)O)c(=O)c2cc(Nc3c(F)cc(F)cc3Cl)c(Cl)cc21
outcome [1]: inactive | outcome [2]: inactive | outcome [3]: inactive | outcome [4]: inactive

CC1=CC(=O)/C(=C(/C)O)C(=O)O1
outcome [1]: inactive | outcome [2]: inactive | outcome [3]: inactive | outcome [4]: inactive

O=c1[nH]sc2ccccc12
AC50 [1]: 7.94 µM (active) | AC50 [2]: 0.0302 µM (active) | AC50 [3]: 32.6 µM (active) | AC50 [4]: 20 µM (active) | outcome [5]: inactive

CC[C@@H]1C[C@H](N(Cc2cc(C(F)(F)F)cc(C(F)(F)F)c2)C(C)=O)c2cc(C(F)(F)F)ccc2N1C(=O)OC(C)C
outcome [1]: inactive | outcome [2]: inactive | outcome [3]: inactive | AC50 [4]: 3.97 µM (active)

Cc1c2ccccc2c(C)c2c1ccc1ccccc12
outcome [1]: inactive | outcome [2]: inactive | AC50 [3]: 26.3 µM (active) | AC50 [4]: 36.9 µM (active) | AC50 [5]: 13.9 µM (active)

CC(O)CC(C)(C)O (configuration not stated)
outcome [1]: inactive | outcome [2]: inactive | outcome [3]: inactive | outcome [4]: inactive

CC(C)(C)c1cc(/C=C2\SC(N)=NC2=O)cc(C(C)(C)C)c1O
outcome [1]: inactive | outcome [2]: inactive | outcome [3]: inactive | outcome [4]: inactive | outcome [5]: inactive

Cc1cc2c(cc1C(F)(F)F)N(C(=O)Nc1ccc(Oc3cccnc3C)nc1)CC2
outcome [1]: inactive | outcome [2]: inactive | outcome [3]: inactive | outcome [4]: inactive

NC(=O)c1nc(-c2cccc(-c3cc(F)ccc3OCC(F)(F)C(F)(F)F)c2)n[nH]1
outcome [1]: inactive | outcome [2]: inactive | AC50 [3]: 8.29 µM (active) | AC50 [4]: 6.63 µM (active)

CCN(CC)C(=O)c1cc(S(=O)(=O)Cc2ccccc2)c(N2CCC(c3ccccc3)CC2)cc1N(CC)CCN(C)C
AC50 [1]: 13.3 µM (active) | outcome [2]: inactive | AC50 [3]: 11 µM (active) | AC50 [4]: 11.8 µM (active) | outcome [5]: inactive

COc1cc(C(=O)NC2CCN(C)CC2)ccc1Nc1ncc2c(n1)N(C1CCCC1)CC(F)(F)C(=O)N2C
AC50 [1]: 10.5 µM (active) | outcome [2]: inactive | AC50 [3]: 30.1 µM (active) | AC50 [4]: 18.6 µM (active)

C[C@]12CC[C@@H]3c4ccc(O)cc4CC[C@H]3[C@@H]1CC[C@H]2O
outcome [1]: inactive | outcome [2]: inactive | outcome [3]: inactive | outcome [4]: inactive

CN(C[C@@H](CC[N+]12CCC(C3CCCCC3)(CC1)CC2)c1ccc(Cl)c(Cl)c1)C(=O)c1cc(C(F)(F)F)cc(C(F)(F)F)c1
AC50 [1]: 8.37 µM (active) | outcome [2]: inactive | AC50 [3]: 8 µM (active) | AC50 [4]: 8.29 µM (active)

Cc1cn([C@H]2C[C@H](N=[N+]=[N-])[C@@H](CO)O2)c(=O)[nH]c1=O
outcome [1]: inactive | outcome [2]: inactive | outcome [3]: inactive | outcome [4]: inactive | outcome [5]: inactive

c1ccc2n[nH]nc2c1
outcome [1]: inactive | outcome [2]: inactive | outcome [3]: inactive | outcome [4]: inactive
